{"source": "PubChem BioAssay", "key": {"[1]": {"experiment": "signal quenchers or enhancers, Cy5 substrate/SSB – biochemical, NIH Clinical Collection, E. coli SSB, artefact control for HCV NS3 helicase inhibitor project (AID 743268)", "conditions": "Cy5-oligo bound E. coli SSB, fluorescence interference"}, "[2]": {"system": "Hepatitis C virus NS3 helicase", "experiment": "blockers of NS3h binding to DNA – biochemical, fluorescence polarization, NIH Clinical Collection, primary screen (AID 743270)", "conditions": "NS3 helicase binding to Cy5-dT15 DNA, stronger effect = higher value, concentration not given here"}, "[3]": {"molecular_target": "Single-stranded DNA-binding protein (Escherichia coli (strain K12)) (UniProt P0AGE0)", "experiment": "SSB-ssDNA binding inhibitors – biochemical, fluorescence polarization, NIH Clinical Collection, counter-screen for HCV NS3 helicase inhibitor project (AID 743271; in the data active means inhibition above about 28%)", "conditions": "E. coli SSB-DNA binding, stronger effect = higher value, concentration not given here"}, "[4]": {"experiment": "compounds distorting NS3 helicase fluorescence signal – biochemical, NIH Clinical Collection, artefact control for HCV NS3 helicase inhibitor project (AID 743272)", "conditions": "fluorescence interference counterscreen, HCV NS3 helicase assay; stronger effect = lower value"}, "[5]": {"experiment": "liver-stage malaria parasite load reduction – cell-based, known kinase inhibitor set, luminescence, hepatoma host viability (AID 624392);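 further: infected cells incubated roughly two days before readout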", "conditions": "Plasmodium liver stage in hepatoma cells, luciferase luminescence, concentration not given here; liver cell % of control: measured here: host liver cell viability; parasite % of control: stronger effect = lower value"}, "[6]": {"system": "Hepatitis C virus NS3 helicase", "experiment": "blockers of NS3h binding to ssDNA – biochemical, fluorescence polarization, LOPAC1280 library, primary screen (AID 687035; in the data active means inhibition above about 37%)", "conditions": "Purified HCV NS3 helicase, Cy5-dT15 ssDNA binding fluorescence polarization; stronger effect = higher value; concentration not given here"}, "[7]": {"experiment": "compounds altering Cy5-DNA-NS3h complex signal – biochemical, LOPAC1280, artefact control for HCV NS3 helicase inhibitor project (AID 687037)", "conditions": "Cy5-DNA-NS3h complex fluorescence interference counterscreen"}, "[8]": {"system": "Neuropilin-2 / VEGF-C interaction (human)", "experiment": "small molecules blocking Neuropilin-2/VEGF-C interaction – biochemical, microplate binding format, z-score (AID 743281)", "conditions": "microplate NRP2/VEGF-C binding assay"}}, "note": "Active and inactive are the calls of the source. Unless noted, how the calls were made is not given here.", "data": [{"smiles": "CC/C(O)=N/S(=O)(=O)c1ccc(-c2c(-c3ccccc3)noc2C)cc1", "values": [{"measurement": "fluorescence ratio", "setting": "[1]", "value": "1.03 (inactive)"}, {"measurement": "inhibition", "setting": "[2]", "value": "-1.97% (inactive)"}, {"measurement": "inhibition", "setting": "[3]", "value": "-2.76% (inactive)"}, {"measurement": "fluorescence ratio", "setting": "[4]", "value": "1.01 (inactive)"}]}, {"smiles": "O=C(O)COCCN1CCN([C@@H](c2ccccc2)c2ccc(Cl)cc2)CC1", "values": [{"measurement": "inhibition", "setting": "[2]", "value": "-1.98% (inactive)"}, {"measurement": "inhibition", "setting": "[3]", "value": "-1.64% (inactive)"}, {"measurement": "fluorescence ratio", "setting": "[4]", "value": "0.95 (inactive)"}]}, {"smiles": "CCC(CO)Nc1nc(Nc2cccc(Cl)c2)c2ncn(C(C)C)c2n1", "note": "(stereo not given)", "values": [{"measurement": "liver cell % of control", "setting": "[5]", "value": 90.3, "unit": "%"}, {"measurement": "parasite % of control", "setting": "[5]", "value": "477% (inactive)"}]}, {"smiles": "COc1cc(C(=O)N2CCC(N3CCCCC3)CC2)ccc1Nc1nnc(Cl)c(Nc2ccccc2S(C)(=O)=O)n1", "values": [{"measurement": "liver cell % of control", "setting": "[5]", "value": 97.3, "unit": "%"}, {"measurement": "parasite % of control", "setting": "[5]", "value": "118% (inactive)"}]}, {"smiles": "CC(C)C(CO)Nc1nc(Nc2ccc(S(=O)(=O)O)c(N)c2)c2ncn(C(C)C)c2n1", "note": "(stereo not given)", "values": [{"measurement": "liver cell % of control", "setting": "[5]", "value": 101, "unit": "%"}, {"measurement": "parasite % of control", "setting": "[5]", "value": "105% (inactive)"}]}, {"smiles": "Cc1cn(-c2cc(C(=O)Nc3ccc(C)c(NC(=O)C(=O)c4c[nH]c5ccccc45)c3)cc(C(F)(F)F)c2)cn1", "values": [{"measurement": "liver cell % of control", "setting": "[5]", "value": 95.9, "unit": "%"}, {"measurement": "parasite % of control", "setting": "[5]", "value": "102% (inactive)"}]}, {"smiles": "CCN1CCN(Cc2ccc(NC(=O)c3cc(NC(=O)c4cc(C)on4)cc(OC)c3)cc2C(F)(F)F)CC1", "values": [{"measurement": "liver cell % of control", "setting": "[5]", "value": 99.3, "unit": "%"}, {"measurement": "parasite % of control", "setting": "[5]", "value": "92.3% (inactive)"}]}, {"smiles": "CO[C@H]1C=CO[C@@]2(C)Oc3c(C)c(O)c4c(O)c(c(/C=N/N5CCN(C6CCCC6)CC5)c(O)c4c3C2=O)NC(=O)C(C)=CC=C[C@H](C)[C@H](O)[C@@H](C)[C@@H](O)[C@@H](C)[C@H](OC(C)=O)[C@@H]1C", "values": [{"measurement": "fluorescence ratio", "setting": "[1]", "value": "1.02 (inactive)"}, {"measurement": "inhibition", "setting": "[2]", "value": "-3.56% (inactive)"}, {"measurement": "inhibition", "setting": "[3]", "value": "9.91% (inactive)"}, {"measurement": "fluorescence ratio", "setting": "[4]", "value": "1.01 (inactive)"}]}, {"smiles": "O=C(Nc1ccc(-c2csc(Nc3ccccc3)n2)cc1)c1cccc(C(F)(F)F)c1", "values": [{"measurement": "liver cell % of control", "setting": "[5]", "value": 99.8, "unit": "%"}, {"measurement": "parasite % of control", "setting": "[5]", "value": "99.4% (inactive)"}]}, {"smiles": "Cc1ccc(C(=O)Nc2cccc(C(F)(F)F)c2)cc1NC(=O)c1csc(-c2ccncc2)n1", "values": [{"measurement": "liver cell % of control", "setting": "[5]", "value": 91.8, "unit": "%"}, {"measurement": "parasite % of control", "setting": "[5]", "value": "76.3% (inactive)"}]}, {"smiles": "CO/N=C(/C(=O)N[C@@H]1C(=O)N2C(C(=O)O)=C(CSc3nc(=O)c(O)nn3C)CSC12)c1csc(N)n1", "note": "(stereo not given in full)", "values": [{"measurement": "inhibition", "setting": "[6]", "value": "-2% (inactive)"}, {"measurement": "fluorescence ratio (interference)", "setting": "[7]", "value": "1 (inactive)"}]}, {"smiles": "O=C(Nc1cccc(-c2csc(Nc3ccc(Cl)cc3)n2)c1)c1cccc(C(F)(F)F)c1", "values": [{"measurement": "liver cell % of control", "setting": "[5]", "value": 97.6, "unit": "%"}, {"measurement": "parasite % of control", "setting": "[5]", "value": "115% (inactive)"}]}, {"smiles": "CC(=O)N[C@H]1[C@H]([C@H](O)[C@H](O)CO)OC(C(=O)O)=C[C@@H]1O", "values": [{"measurement": "inhibition", "setting": "[6]", "value": "2% (inactive)"}, {"measurement": "fluorescence ratio (interference)", "setting": "[7]", "value": "1 (inactive)"}]}, {"smiles": "Cc1ccc2nc(CN(CCN(Cc3nc4ccc(C)cc4[nH]3)Cc3nc4ccc(C)cc4[nH]3)Cc3nc4ccc(C)cc4[nH]3)[nH]c2c1", "values": [{"measurement": "inhibition", "setting": "[6]", "value": "0% (inactive)"}, {"measurement": "fluorescence ratio (interference)", "setting": "[7]", "value": "1 (inactive)"}]}, {"smiles": "NC1=NC(=O)C(=Cc2ccc(-c3ccc(S(N)(=O)=O)cc3)o2)S1", "values": [{"measurement": "liver cell % of control", "setting": "[5]", "value": 104, "unit": "%"}, {"measurement": "parasite % of control", "setting": "[5]", "value": "97.3% (inactive)"}]}, {"smiles": "CC(C)n1cnc2c(Nc3ccc(F)c(Cl)c3)nc(NCCO)nc21", "values": [{"measurement": "liver cell % of control", "setting": "[5]", "value": 96.9, "unit": "%"}, {"measurement": "parasite % of control", "setting": "[5]", "value": "107% (inactive)"}]}, {"smiles": "C=CC(=O)N1CCN(Cc2ccc(C(=O)Nc3ncc(Sc4cc(C(=O)N5CCN(C(C)=O)CC5)c(OC)cc4C)s3)cc2)CC1", "values": [{"measurement": "liver cell % of control", "setting": "[5]", "value": 92.4, "unit": "%"}, {"measurement": "parasite % of control", "setting": "[5]", "value": "597% (inactive)"}]}, {"smiles": "COc1cc(NC(=O)N2CCNC2=O)cc(C(=O)Nc2cccc(C(F)(F)F)c2)c1", "values": [{"measurement": "liver cell % of control", "setting": "[5]", "value": 104, "unit": "%"}, {"measurement": "parasite % of control", "setting": "[5]", "value": "223% (inactive)"}]}, {"smiles": "Fc1cccc(/C=N\\N=C/c2cccc(F)c2)c1", "values": [{"measurement": "inhibition", "setting": "[6]", "value": "-2% (inactive)"}, {"measurement": "fluorescence ratio (interference)", "setting": "[7]", "value": "1 (inactive)"}]}, {"smiles": "CO[C@H]1C=CO[C@@]2(C)Oc3c(C)c(O)c4c(O)c(c5c(c4c3C2=O)NC2(CCN(CC(C)C)CC2)N=5)=NC(=O)/C(C)=C\\C=C[C@H](C)[C@H](O)[C@@H](C)[C@@H](O)[C@@H](C)[C@H](OC(C)=O)[C@@H]1C", "values": [{"measurement": "outcome", "setting": "[8]", "value": "inactive"}]}, {"smiles": "Nc1ncnc2c1c(I)cn2[C@@H]1C[C@H](N)[C@@H](O)[C@H]1O", "values": [{"measurement": "inhibition", "setting": "[6]", "value": "-1% (inactive)"}, {"measurement": "fluorescence ratio (interference)", "setting": "[7]", "value": "0.9 (inactive)"}]}, {"smiles": "CCN1CCN(Cc2ccc(NC(=O)c3ccc(C)c(NC(=O)c4ccno4)c3)cc2C(F)(F)F)CC1", "values": [{"measurement": "liver cell % of control", "setting": "[5]", "value": 100, "unit": "%"}, {"measurement": "parasite % of control", "setting": "[5]", "value": "100% (inactive)"}]}, {"smiles": "NS(=O)(=O)c1ccc(-c2ccc(C=C3NC(=S)NC3=O)o2)cc1", "values": [{"measurement": "liver cell % of control", "setting": "[5]", "value": 98.7, "unit": "%"}, {"measurement": "parasite % of control", "setting": "[5]", "value": "100% (inactive)"}]}, {"smiles": "COCCCC/C(=N/OCCN)c1ccc(C(F)(F)F)cc1", "values": [{"measurement": "inhibition", "setting": "[6]", "value": "-1% (inactive)"}, {"measurement": "fluorescence ratio (interference)", "setting": "[7]", "value": "1 (inactive)"}]}, {"smiles": "CCN1CCN(Cc2ccc(NC(=O)c3ccc(C)c(NC(=O)c4ccc5n[nH]nc5c4)c3)cc2C(F)(F)F)CC1", "values": [{"measurement": "liver cell % of control", "setting": "[5]", "value": 104, "unit": "%"}, {"measurement": "parasite % of control", "setting": "[5]", "value": "112% (inactive)"}]}, {"smiles": "CO[C@H]1C=CO[C@@]2(C)Oc3c(C)c(O)c4c(O)c(c5c(c4c3C2=O)=NC2(CCN(CC(C)C)CC2)N=5)NC(=O)C(C)=CC=C[C@H](C)[C@H](O)[C@@H](C)[C@@H](O)[C@@H](C)[C@H](OC(C)=O)[C@@H]1C", "values": [{"measurement": "fluorescence ratio", "setting": "[1]", "value": "0.96 (inactive)"}, {"measurement": "inhibition", "setting": "[2]", "value": "-2.77% (inactive)"}, {"measurement": "inhibition", "setting": "[3]", "value": "1.44% (inactive)"}, {"measurement": "fluorescence ratio", "setting": "[4]", "value": "0.96 (inactive)"}]}, {"smiles": "O=C1CN(/N=C\\c2ccc(-c3ccc([N+](=O)[O-])cc3)o2)C(=O)N1", "values": [{"measurement": "inhibition", "setting": "[6]", "value": "-3% (inactive)"}, {"measurement": "fluorescence ratio (interference)", "setting": "[7]", "value": "1 (inactive)"}]}, {"smiles": "CCN1CCN(Cc2ccc(NC(=O)c3ccc(C)c(NC(=O)c4cccc(-c5cn[nH]c(=O)c5)c4)c3)cc2C(F)(F)F)CC1", "values": [{"measurement": "liver cell % of control", "setting": "[5]", "value": 103, "unit": "%"}, {"measurement": "parasite % of control", "setting": "[5]", "value": "55.8% (inactive)"}]}, {"smiles": "Cc1ccc(C(=O)Nc2cccc(C(F)(F)F)c2)cc1NC(=O)c1c[nH]c2cc(C(F)(F)F)ccc2c1=O", "values": [{"measurement": "liver cell % of control", "setting": "[5]", "value": 97.9, "unit": "%"}, {"measurement": "parasite % of control", "setting": "[5]", "value": "25.1% (inactive)"}]}, {"smiles": "COc1cc(NC(=O)c2ccc(N)nc2)cc(C(=O)Nc2cccc(C(F)(F)F)c2)c1", "values": [{"measurement": "liver cell % of control", "setting": "[5]", "value": 97.9, "unit": "%"}, {"measurement": "parasite % of control", "setting": "[5]", "value": "85% (inactive)"}]}, {"smiles": "CC(=O)/C(C)=N\\O", "values": [{"measurement": "inhibition", "setting": "[6]", "value": "-1% (inactive)"}, {"measurement": "fluorescence ratio (interference)", "setting": "[7]", "value": "1.1 (inactive)"}]}, {"smiles": "COc1cc(NC(=O)c2csc(N)n2)cc(C(=O)Nc2cccc(C(F)(F)F)c2)c1", "values": [{"measurement": "liver cell % of control", "setting": "[5]", "value": 88.9, "unit": "%"}, {"measurement": "parasite % of control", "setting": "[5]", "value": "39.6% (inactive)"}]}]}
